This passage reports Potency results from PubChem BioAssay AID1794844 (National Center for Advancing Translational Sciences (NCATS), 2023).

Among all 2,800 compounds or so, fewer than 10 were called active. Inconclusive results (about 7%) are left out. Calls follow the shape of the dose curve; as a rule, active = well fitted inhibition curve with a large enough effect; inconclusive = small, poorly fitted or top-dose-only effect; inactive = no such curve, though single readings can be large or run the other way. The list is a sample of the results. Entries that show only a call come without a potency.
Potency is read from the fitted curve at half-maximal effect.

Sequence of Metallo-beta-lactamase type 2 (Klebsiella pneumoniae) (C7C422 whole entry, looked up): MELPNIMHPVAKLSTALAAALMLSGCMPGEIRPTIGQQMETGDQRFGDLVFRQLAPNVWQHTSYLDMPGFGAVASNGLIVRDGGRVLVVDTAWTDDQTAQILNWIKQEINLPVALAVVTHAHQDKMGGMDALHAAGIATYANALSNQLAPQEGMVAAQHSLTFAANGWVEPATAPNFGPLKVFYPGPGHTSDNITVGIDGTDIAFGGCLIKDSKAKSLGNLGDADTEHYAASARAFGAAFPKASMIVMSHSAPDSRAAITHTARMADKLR

This assay concerns the target Metallo-beta-lactamase type 2 (Klebsiella pneumoniae) (UniProt C7C422). Nature of the assay: qHTS to identify inhibitors of the New Delhi Metallo-beta-lactamase (NDM): Nitrocefin screen against the machine-based learning selections. The settings on record: NDM-1 enzyme, nitrocefin hydrolysis, absorbance 485 nm; series mostly up to 38.4 µM. An excerpt: Assay Submitter (PI): James Inglese Ph.D., Patricia Dranchak Ph.D., Mahesh Aitha Ph.D. Assay Development and Screening Technology Laboratory (ADST) National Center for Advancing Translational Sciences (NCATS), Rockville, MD National Institute of Health (NIH), Bethesda, Maryland The metallo-beta-lactamases (MBL) are a main antibiotic resistance mechanism evolved by bacteria. There is an urgent clinical need for MBL inhibitors to mitigate this growing threat. To support a machine-based learning study, qHTS has been used to experimentally test inhibitors identified by prediction tools.
PROTOCOL TABLE (as described by Inglese et al., 2007) SEQUENCE No. (e.g., 1, 2, 3, etc.); […] (e.g., enzyme, Incubation, Reagent, etc.); VALUE; DESCRIPTION Primary Screen 1; NDM-1; 4 uL of 3 nM enzyme [2 nM final] in 50 mM HEPES (pH 7.0), 1 uM […], 0.01% Tween20; Use BioRaptr to dispense into two sets of Aurora black, clear bottom high base 1536-well plates 2; Compounds; 23 nL; Use Pin Tool (Wako) to transfer DMSO control and library compounds in DMSO 3; Incubate; >30 min 4a; Reagent; 2 uL of 50 uM nitrocefin [16.7 uM final] to one set of assay plates 4b; Reagent; 2 uL of 150 uM meropenem [50 uM final] to second set of assay plates 5a; Incubate; 15 min 5b; Incubate; 30 min 6a; Detector; Absorbance at 485 nm (bandwidth = 5 nm, 25 flashes/well) on Tecan Infinity 6b; Detector; Absorbance at 300 nm (bandwidth = 5 nm, 25 flashes/well) on Tecan Infinity NOTES (numbers refer to sequence above) 1; Column 1 of each plate received assay buffer without enzyme and columns 2-48 received enzyme for a final assay concentration of 2 nM. 2; Control plate contained DMSO in columns 1, 2, 3, and 4. 3; Compound interaction with enzyme. 4; Nitrocefin and meropenem substrates were prepared in the same assay buffer as step 1 for a final assay concentration of 16.7 uM and 50 uM, respectively, and added to all wells across respective sets of assay plates. 5; Default reader settings were applied for absorbance read at 485 nm (nitrocefin) or 300 nm (meropenem), bandwidth = 5 nm, 25 flashes/well. References: Inglese J, Shamu CE, Guy RK. 2007. Reporting data from high-throughput screening of small-molecule libraries. Nat Chem Biol. doi:10.1038/nchembio0807-438 Yasgar A, Shinn P, Jadhav A, Auld D, Michael S, Zheng W, Austin CP, Inglese J, Simeonov A. 2008. Compound Management for Quantitative High-Throughput Screening. J Lab Autom 13:79 - 89. doi:10.1016/j.jala.2007.12.004
(In qHTS, concentration-response curves come from the screen itself.)
Turning to `c1csc(CN2Cc3[nH]cnc3C[C@H]2c2nc(-c3ccc4c(c3)OCO4)no2)c1`, the Potency result was “inactive”. As for `CN1C(=O)CC(C(=O)O)C12CCN(C(=O)CCc1cccnc1)CC2` (stereo unspecified), the entry is “inactive”; as for `COc1cc(CNC(=O)CCC2CCN(S(=O)(=O)c3ccccc3)CC2)cc(OC)c1`, “inactive”; as for `CCOC(=O)C[C@@H]1C[C@@H](C(C)C)[C@H](CNC(=O)c2ccc(C#N)cc2)C=C1C`, “inactive”. As for `O=c1c2nc(NCc3cccs3)ccc2ncn1Cc1ccccc1`, the entry is “inactive”; as for `CC1(C(=O)NCCc2ccccn2)CCc2cnc(NCc3ccccc3)nc21` (stereo unspecified), “inactive”. As for `Nc1n[nH]c(CNc2cc(-c3ccc(F)cc3)nc3ccnn23)n1`, the entry is “inactive”; as for `NCCc1cccc(CN2CCCC(COc3ccccc3F)C2)c1` (stereo unspecified), “inactive”.

Regarding `COc1ncccc1C(=O)N1CCc2c(nc(-c3cccnc3)[nH]c2=O)C1`, the Potency entry was “inactive”.

For `O=C(Cn1ccn2nc3c(c2c1=O)CCCC3)NCc1ccc2c(c1)OCO2`, the Potency result was “inactive”.

On to `COc1ccc(C(=O)N2CC[C@@H](CC(=O)O)[C@@H](CCN3CCN(c4ccccn4)CC3)C2)cc1`, for which the Potency result is “inactive”. On to `COc1ccc(OC)c(CNC(=O)Cc2cccn2-c2ccc(C)cc2)c1`, for which the Potency result is “inactive”. As for `CS(=O)(=O)N1CC(C(=O)Nc2ccc(N3CCOCC3)cc2)C2(CCCCC2)C1` (stereo unspecified), the Potency entry is “inactive”. With `O=C(c1ccc(N2CC3CC(C2)[C@H]2CCCC(=O)N2C3)nc1)N1CCN(c2cccc(Cl)c2)CC1` (stereo partly specified), the Potency entry was “inactive”. Consider `Cc1cccc(CN2CCCC3(CCN(Cc4cccc(O)c4)C3)C2)c1` (stereo unspecified), for which the Potency result is “inactive”.

Consider `O=S(=O)(c1ccc(F)cc1)N1CCCC(Cc2noc(-c3cnccn3)n2)C1` (stereo unspecified), for which the Potency result is “inactive”. As for `COC(=O)[C@H](NC(=O)[C@@H]1C[C@@H](NC(=O)c2ccncc2)CCN1S(=O)(=O)c1ccc(OC)cc1)C(C)C`, the entry is “inactive”.

On to `Cc1cc(Cn2cc3c4c(cccc42)[C@H](CC(C)C)N[C@H](C(=O)N2CCN(C)CC2)C3)no1`, for which the Potency result was “inactive”.

As for `Cc1cc(C(=O)N[C@@H]2CCC[C@@H](C(=O)N3CCN(C)CC3)CC(=O)N(C)C2)no1`, the Potency entry is “inactive”.

In the case of `O=C(Nc1ccccc1)O[C@@H]1CO[C@H]2[C@@H]1OC[C@@H]2NS(=O)(=O)c1cccc2cccnc12`, the Potency result is “inactive”.

`O=c1[nH]nc(CNCC2(O)CCCNC2)c2ccccc12` (stereo unspecified): the Potency result was “inactive”.

In the case of `CCO[C@H]1C[C@@H](O)C12CCN(C(=O)c1cc(S(N)(=O)=O)ccc1F)CC2`, the Potency entry was “inactive”. As to `O=C(O)C[C@@H]1CCN(C(=O)c2ccco2)C[C@@H]1CCN1CCOCC1`, the Potency result is “inactive”.

For the compound `Cc1ccc2c(n1)N(C)[C@H](CO)CCN(Cc1cccnc1)C2`, the Potency entry was “inactive”. As for `O=C(c1ccc(Cn2cnnn2)cc1)N1CCC2(CC1)[C@H](O)C[C@@H]2OCCO`, the entry is “inactive”; as for `Cn1cc(C(NC(=O)c2ccc3c(c2)ncn3CCO)C2CC(O)C2)cn1` (stereo unspecified), “inactive”.

`COc1ccc(CC2(CO)CCN(c3nccc(N)n3)CC2)cc1`: the Potency result was “inactive”.

Turning to `CC[C@H]1CN(C(=O)Nc2cccc(C(F)(F)F)c2)CC[C@H]1CC(=O)NC1CC1`, the Potency entry was “inactive”. Consider `CCC1=C(C(=O)OC)C(c2ccccc2OC)N2C(CC(=O)N3CC(C)OC(C)C3)=CSC2=N1` (stereo unspecified), for which the Potency result is “inactive”. In the case of `c1cncc(-c2cnc([C@@H]3COCCN3Cc3ncc[nH]3)[nH]2)c1`, the Potency result was “inactive”.

Regarding `COc1ccc(-c2cc(N3CCCN(C(=O)c4cnccn4)CC3)n[nH]2)cc1`, the Potency entry was “inactive”. As for `Cc1cnn(Cc2cc(C(=O)N3CCCCCC3c3nnc(-c4ccccc4)o3)no2)c1` (stereo unspecified), the entry is “inactive”; as for `N#Cc1cccc(CN2CCOC[C@H]2c2ncc(-c3ccc(C(F)(F)F)cc3)[nH]2)c1`, “inactive”.

Turning to `COc1cccc(NC(=O)O[C@@H]2CC[C@]3(C)C(CC[C@@H](O)[C@H]3CC(=O)N3CCCC3)[C@]2(C)CO)c1` (stereo partly specified), the Potency entry is “inactive”. For `Cc1ccccc1C1CCCN1Cc1ncccc1C(=O)O` (stereo unspecified), the Potency was 13.4 µM (active). As for `NC(=O)CCNC(=O)C1=C[C@@H](NC(=O)c2cccs2)[C@@H](O)[C@H](O)C1`, the entry is “inactive”. With `O=C(N[C@@H]1CCN(Cc2cccc3nonc23)C[C@H]1O)c1cccnc1`, the Potency entry is “inactive”. Consider `N[C@@H]1CCN(Cc2ccccc2OCc2ccc(Cl)cc2)C[C@H]1O`, for which the Potency result is “inactive”.

`OC(c1ccccc1)c1nc(Nc2ccc(C(F)(F)F)cc2)n[nH]1` (stereo unspecified): the Potency result is “inactive”.

As for `CC[C@H]1CN(C(C)=O)CC[C@H]1CC(=O)NC(C)C`, the Potency result was “inactive”. As for `O=C1Nc2cc(Cl)ccc2C(=O)N2CCN(C(=O)c3ccccc3)C[C@H]12`, the entry is “inactive”; as for `Cc1ccc(O)c(CN2CC[C@@H](c3ccc(F)cc3)[C@H](O)C2)c1`, “inactive”. For `CSc1ncccc1C(=O)NC1CCCN(CCCc2ccccc2)C1` (stereo unspecified) the value was “inactive”; for `CC(C)C[C@@H]1N[C@H](C(=O)NCc2cccs2)Cc2c[nH]c3cccc1c23`, “inactive”. `O=C(Cc1ccccc1)Nc1ccnn1C1CCN(Cc2ccc3cccc(F)c3n2)CC1`: the Potency entry is “inactive”. In the case of `COc1ccc(-c2cnc3[nH]cc(CC(=O)Nc4ccncc4)c3c2)cc1`, the Potency entry is “inactive”.

For `CN1CCCC1c1nc(C2CN(C(=O)c3ccsc3)C2)no1` (stereo unspecified), the Potency result was “inactive”. Take `Cn1c(CO[C@H]2CN(C(=O)c3cccnc3)C[C@H]2F)nc2ccccc21`: the Potency entry is “inactive”. `Cc1noc(C)c1S(=O)(=O)N1C[C@@H](C(N)=O)[C@H](C2CCN(C)CC2)C1`: the Potency entry is “inactive”. Take `O=C(O)[C@]12CCCN[C@@H]1CCN(Cc1cnc(-c3ccccn3)nc1)C2`: the Potency entry was “inactive”. For `CCNC(=O)[C@@H]1C[C@H](NC(=O)c2ccccc2)CN1Cc1scnc1C` the value was “inactive”; for `CC(C)Cc1cc(C(=O)N2C[C@H](C3CC3)[C@@H](N)C2)n(C)n1`, “inactive”; for `Cc1cccc(C(=O)N2CC[C@@H](NC(=O)c3cnccn3)[C@H](O)C2)n1`, “inactive”. In the case of `COCCNC(=O)c1ccc2c(c1)N(C)C(CC(=O)Nc1ccc(N)nc1)CO2` (stereo unspecified), the Potency result was “inactive”. As for `O=c1ncn(Cc2ccccc2)c2ccc(-c3ccc(O)c(F)c3)nc12`, the entry is “inactive”; as for `Cc1noc2c(N3CCOCC3)cc(-c3cccnc3)nc12`, “inactive”. As for `O=C1CO[C@H]2CN(c3nccc(C(F)(F)F)n3)C[C@H]2N1Cc1ccc(F)cc1`, the entry is “inactive”. Regarding `CC1(C)CN(C(=O)c2ccccc2Oc2ccccc2)CC1(C)O` (stereo unspecified), the Potency result was “inactive”. For `COc1ccccc1CCC(=O)NCc1nnc2ccc(-c3ccc(C)cc3)nn12` the value was “inactive”. Take `COCCO[C@H]1C(=O)N(C2CCN(C(=O)c3cnccn3)CC2)[C@H]1c1ccncc1`: the Potency entry was “inactive”.

For `Cc1cnc(C(=O)N2CCCC(c3nc(-c4cccnc4)no3)CCNC(=O)CC2)cn1` (stereo unspecified), the Potency entry was “inactive”.
